Here are results for 40 compounds from ChEMBL document CHEMBL3988442, “University of Dundee, Small-Polar-MMV Screening Library” (2021).

Structures are written as SMILES.

For the test, the target named is AMP-activated protein kinase, AMPK (Homo sapiens) (UniProt P54646+O43741+P54619+Q9UGJ0+Q9Y478+Q13131+Q9UGI9). As to the kind of experiment: AMP-dependent Kinase enzyme assay. An in vitro enzyme assay that detects ADP turnover that is directly proportional to AMPK activity. This uses naive AMPK that is activated during the assay with MK-8722. The conditions noted are these: 30 µM. It is filed as functional. Further details: scale not given: direction of the effect not stated beside the values.
`COc1ccc(CCCN(C)C(=O)c2cc(C(C)=O)c[nH]2)cc1OC`: the Percent Effect was -2.16%.

For `Cc1nsc(N2CCCN(C(=O)CCc3ccsc3)CC2)n1`, the Percent Effect was -4.46%.

As for `Cc1csc(C(C)(C)NCCOc2ccc(CC#N)cc2)n1`, the Percent Effect was -8.66%. In the case of `Cc1nc(C)c(C(C)NCc2cnc(N3CCOCC3)nc2)s1` (stereo not given), the Percent Effect was 7.71%. As for `CCc1ncc(C(=O)NCCN2CCNC2=O)cn1`, the Percent Effect was 0.385%. Consider `CCN(CC)S(=O)(=O)N1CCCC(c2ncc3c(n2)CCN(C)C3)C1` (stereo not given), for which the Percent Effect is -4.24%. Next, `Cc1noc(OCC(=O)N2CCCCC2C)n1` (stereo not given): -1.69%. Take `Cc1ccc(CNCc2cccc(NC(=O)CCN3CCOCC3)c2)s1`: the Percent Effect was -4.09%.

Take `Cc1ccc(CNC(C)(C)c2noc(C(C)(C)C)n2)o1`: the Percent Effect was found to be 0.8%. For the compound `NC1CCc2nc(-c3cccnc3)nc(Nc3ccc(F)cc3)c2C1` (stereo not given), the Percent Effect was 27.2%. As to `CC(=O)N1CC(C(=O)NC(C)c2cnn(C)c2C)C1` (stereo not given), the Percent Effect was determined as 8.59%. For the compound `CCc1ccc2nc(-c3cnn(C)c3)cc(C(=O)N3CCCC3)c2c1`, the Percent Effect amounted to 7.23%. For `CC(C)C(=O)NCC(=O)N1CCC2(CC1)c1ccccc1[C@@H](N)[C@@H]2O`, the Percent Effect was 3.94%. Consider `Cc1cnn(C2CN(CCCOc3ccc(C#N)cc3)C2)c1`, for which the Percent Effect is -0.666%. The figure for `CN(C)C(=O)c1ccccc1NC(=O)N[C@@H]1c2ccccc2C[C@@H]1O` is 3.27%; for `Cc1cc(-c2cnc(N3CCC(C(N)=O)CC3)nc2C(C)C)on1` it is 21.5%.

`CNC(=O)c1cccnc1NCc1ccc(Cn2ccnc2)cc1`: the Percent Effect was -1.78%. `CC(C(=O)NC1(C#N)CCCCC1)N1CCc2c(ncn2C2CC2)C1` (stereo not given): the Percent Effect is -1.93%. For the compound `CCn1c(C2CCCNC2)nn(CCn2cncn2)c1=O` (stereo not given), the Percent Effect was -3.33%. Regarding `Cc1cnn(C2CCCN(C(=O)c3cc(-c4cccs4)n[nH]3)C2)c1` (stereo not given), the Percent Effect is -1.86%. With `Cc1ccc(OCc2occc2C(=O)N2CC[C@H](CO)[C@@H](O)C2)cc1`, the Percent Effect turned out to be 14.2%. As to `COc1ccc(OC)c(C(C(=O)O)N2CCSCC2)c1` (stereo not given), the Percent Effect was determined as 0.166%.

With `O=C(c1ccc2[nH]cnc2c1)N1CCC(Oc2ccccn2)CC1`, the Percent Effect is 3.35%. The figure for `CN(C)c1ccc(C(=O)Nc2ccn(Cc3ccccn3)n2)cn1` is 18.9%; for `CO[C@@H]1CC[C@@H](NC(=O)CCc2ccc(Cl)cc2)[C@H]1O` it is 8.1%; for `Cc1cc(C)n(C2CN(CCC(N)=O)C2)n1` it is -0.505%. On to `CNC(=O)c1ccc(CN(C(C)C)C(C)C)o1`, for which the Percent Effect is -7.38%.

As for `CC(C)(CN1CCC2(CCCNC2)C1)N1CCOCC1` (stereo not given), the Percent Effect is -0.439%. For the compound `CC(C)n1cc(CN(Cc2ccsc2)CC2CCCO2)cn1` (stereo not given), the Percent Effect amounted to 5.12%. Take `NC(=O)COc1ccc(CN2CCC3(CC2)[C@H](O)C[C@@H]3O)cc1Cl`: the Percent Effect was 8.11%. The figure for `COC(=O)NCC(=O)NC1(C)CCc2ccccc2C1` (stereo not given) is 12.8%. With `N#Cc1ccc(SCCC(=O)Nc2ccc(CC(N)=O)cc2)cc1`, the Percent Effect came out at 0.314%. As to `Cc1ncc(C(=O)NCCOc2ccccc2F)c(C)n1`, the Percent Effect is -16.7%. For the compound `O=C(Nc1ccccc1F)NC1(CO)CCOCC1`, the Percent Effect is -1.57%.

`O=C(CCn1cc(Cl)cn1)N1CCC2(CC1)OCCCC2O` (stereo not given): the Percent Effect is -8.21%. In the case of `COC(=O)c1ccc(N(C(=O)c2cccnc2C)C(C)C)c(C)c1`, the Percent Effect was -5.67%. The figure for `CCc1ccc(NC(=O)CCN2CC(n3nc(C)cc3C)C2)cc1` is -4.58%; for `O=C(C1CC1)N1CCCCCC1C1CCN(c2ncccn2)CC1` (stereo not given) it is -6.9%; for `CCC(C)NC(=O)Nc1cccc(OCC#N)c1` (stereo not given) it is -0.326%. Regarding `C[C@@H]1CN(S(=O)(=O)N2CCCCCC2)C[C@@]1(O)C1CCC1`, the Percent Effect was -7.79%.
